Biological target: Glucose transporter (Leishmania mexicana) (UniProt O61059)
Experiment: ST_JUDE_LEISH: Cytotoxicity at 2uM final concentration against transgenic Leishmania Mexicana promastigotes LmGT2 that are glucose transport deficient and complemented with the L. Mexicana glucose transporter 2. Activity is measured by DNA content using SYBR green in vitro
Assay type: functional

Compound	inhibition [%]
Cc1cc(N[C@@H](Cc2ccccc2)C(=O)NC2CCCC2)nc(NCCCOC(C)C)n1	0.61
COC(=O)c1ccc(-c2ccc(-c3cccnc3)cc2C)cc1	74.1
Cc1cc(OCCCN2CCN(CCN3CCOCC3)CC2)ccc1NC(=O)COc1ccc(Cl)cc1C(=O)c1cc(Cl)cc(C#N)c1	2.48
CCOc1ccc(C(=O)Nc2cc(Br)c3c(c2)CNCC3)cc1C(F)(F)F	-2.48
O=C(c1cccc(Cl)c1)N1CCN(c2ccc([N+](=O)[O-])c(NC3CC3)c2)CC1	0.25
CCN(CC)CCNc1ccnc2c3ccccc3n(C)c12	-0.19
COc1ccc2nccc([C@@H](O)CN3CCC(NCCOc4ccccc4C(F)(F)F)CC3)c2c1	2.28
O=C(Nc1cc(Cl)cc(Cl)c1)c1cnn(-c2ccc(F)cc2)c1C1CCNCC1	1.72
CCOc1ccc2ccccc2c1CNCCCCCCNCc1c(OCC)ccc2ccccc12	4.92
Brc1ccsc1-c1nc(NCCC(c2ccccc2)c2ccccc2)no1	0.06
COc1cc2c(Nc3ccc(NC(=O)c4ccccc4)cc3)ncnc2cc1OCCCN1CCOCC1	4.08
CC(C)C(=O)ONC1=NC(C)(C)N(OCCCOc2cc(Cl)c(Cl)cc2Cl)C(NOC(=O)C(C)C)=N1	-0.44
Oc1cccc(-c2nc(-c3ccccc3)c(-c3ccc4oc5ccc(-c6[nH]c(-c7cccc(O)c7)nc6-c6ccccc6)cc5c4c3)[nH]2)c1	2.11
CC(=O)Nc1ccc(C(=O)Nc2cccc(-c3ccc(-c4nc5ccccc5[nH]4)cc3)c2)cn1	5.92
CC(C)Sc1nncc(-c2cnnc(SC(C)C)n2)n1	0.07
c1ccc2nc(NCCCCCCCCNc3ccc4ccccc4n3)ccc2c1	4.58
O=C(NCCCCN1CCC(c2cccc3ccccc23)CC1)c1ccc(NC(=O)c2ccc(Cl)cc2)cc1	0.68
COc1ccc(CCNCCCCCCNCCc2cccc([N+](=O)[O-])c2)cc1OC	3.28
CC(=O)c1ccc(N2C(=O)C3C(Cc4ccc(OC(C)(C)C)cc4)NC4(C(=O)N(Cc5ccc(C(C)(C)C)cc5)c5ccccc54)C3C2=O)cc1 (stereo not given)	2.13
NC1CCN(Cc2cccc(-c3ccc(-c4nc5cc(F)ccc5[nH]4)cc3)c2)C1 (stereo not given)	-0.29

Compound	inhibition [%]
CC(C)CCN1CCCN(Cc2ccc(C(=O)Nc3ccc(C(C)(C)C)cc3)cc2)CC1	1.41
COc1ccc(NC(=O)CCNc2cc(C)nc(NCCOc3ccccc3)n2)cc1	1.92
Nc1c(Cl)cc(C(O)CNCCCCCOCCCc2ccc(O)c3ncccc23)cc1Cl (stereo not given)	97.5
COc1cc(-n2c(CN3CCCC3)nc3cc(-c4ccc(Cl)cc4)sc3c2=O)ccc1OCCN1CCCC1	0.37
COc1ccc2nc(C)cc(N/N=C/C=C/c3ccccc3)c2c1	3.79
CC(CNCc1cn(Cc2cc(Br)cc(Br)c2)c2ccccc12)CNc1cc(=O)c2ccccc2[nH]1 (stereo not given)	1.07
N=C(N)Nc1ccc(CCc2ccc(NC(=N)N)cc2)cc1	2.91
CC(C)(C)c1ccc2[nH]c(-c3ccc(/C=C/C(=O)NC4CCN(Cc5ccccc5)CC4)cc3)nc2c1	7.5
CC(C)(CN)c1nc(-c2ccc(Cl)c(O)c2)c(-c2ccnc(N)n2)[nH]1	-1.58
CC1CCCC(Nc2noc(-c3sccc3Br)n2)C1 (stereo not given)	-2.55
CC(C)(C)OC(=O)NCc1ccc(Nc2nnc(-c3ccc(OCC(=O)NC[C@@H]4CC[C@H]5C[C@@H]4C5(C)C)c([N+](=O)[O-])c3)o2)cc1	0.68
Cc1ccc(Oc2ccccc2NC(=O)CCc2nc3ccccc3c(=O)[nH]2)cc1	2.88
COc1ccc(-c2c(-c3ccc(OCc4ccccc4)cc3O)n[nH]c2C(F)(F)F)cc1	1.92
CC1(C)CC(NCCCCCCCOc2ccc(OCc3ccccc3)cc2)CC(C)(C)N1	55.4
O=c1cc(NCCCNCc2cc(Cl)c(Cl)cc2Cl)[nH]c2ccccc12	0.23
Oc1ccc(-c2cc(-c3ccc(O)cc3)nc(-c3ccccc3)n2)cc1	0.82
O=C(/C=C/c1ccc(Cl)c(Cl)c1)NCCCCCN1CCCN(C(=O)Nc2cc(Cl)nc(Cl)c2)CC1	5.94
COc1ccc(C2=CCN(c3ccc(Cl)c(Cl)c3)C2=O)cc1OCCN1CCCCC1	-4.01
CCCc1cc(Cc2cnc(N)nc2N)cc(CCC)c1OCCCCC(=O)OC	0.33
CCn1cc(C(=O)O)c(=O)c2cc(F)c(N3CCN(S(=O)(=O)c4ccc(N)cc4)CC3)cc21	-4

— ChEMBL document CHEMBL3433997, “St. Jude Leishmania screening dataset” (2016)
